# Source: article PMC4336329 (PLoS ONE, 2015)
# Among all 310,000 compounds or so, about 2,200 (0.71%) showed an effect of 50% or more. Effects have a minus sign here. The entries come from a sample that favours strong results as a whole.
# Target: human ether-à-go-go-related gene (hERG) potassium channel (human, UniProt Q12809)
# Experiment: primary screen, population patch clamp on CHO cells stably expressing hERG; higher = less effect of the substance
# Chain of human ether-à-go-go-related gene (hERG) potassium channel (Q12809 whole entry, looked up): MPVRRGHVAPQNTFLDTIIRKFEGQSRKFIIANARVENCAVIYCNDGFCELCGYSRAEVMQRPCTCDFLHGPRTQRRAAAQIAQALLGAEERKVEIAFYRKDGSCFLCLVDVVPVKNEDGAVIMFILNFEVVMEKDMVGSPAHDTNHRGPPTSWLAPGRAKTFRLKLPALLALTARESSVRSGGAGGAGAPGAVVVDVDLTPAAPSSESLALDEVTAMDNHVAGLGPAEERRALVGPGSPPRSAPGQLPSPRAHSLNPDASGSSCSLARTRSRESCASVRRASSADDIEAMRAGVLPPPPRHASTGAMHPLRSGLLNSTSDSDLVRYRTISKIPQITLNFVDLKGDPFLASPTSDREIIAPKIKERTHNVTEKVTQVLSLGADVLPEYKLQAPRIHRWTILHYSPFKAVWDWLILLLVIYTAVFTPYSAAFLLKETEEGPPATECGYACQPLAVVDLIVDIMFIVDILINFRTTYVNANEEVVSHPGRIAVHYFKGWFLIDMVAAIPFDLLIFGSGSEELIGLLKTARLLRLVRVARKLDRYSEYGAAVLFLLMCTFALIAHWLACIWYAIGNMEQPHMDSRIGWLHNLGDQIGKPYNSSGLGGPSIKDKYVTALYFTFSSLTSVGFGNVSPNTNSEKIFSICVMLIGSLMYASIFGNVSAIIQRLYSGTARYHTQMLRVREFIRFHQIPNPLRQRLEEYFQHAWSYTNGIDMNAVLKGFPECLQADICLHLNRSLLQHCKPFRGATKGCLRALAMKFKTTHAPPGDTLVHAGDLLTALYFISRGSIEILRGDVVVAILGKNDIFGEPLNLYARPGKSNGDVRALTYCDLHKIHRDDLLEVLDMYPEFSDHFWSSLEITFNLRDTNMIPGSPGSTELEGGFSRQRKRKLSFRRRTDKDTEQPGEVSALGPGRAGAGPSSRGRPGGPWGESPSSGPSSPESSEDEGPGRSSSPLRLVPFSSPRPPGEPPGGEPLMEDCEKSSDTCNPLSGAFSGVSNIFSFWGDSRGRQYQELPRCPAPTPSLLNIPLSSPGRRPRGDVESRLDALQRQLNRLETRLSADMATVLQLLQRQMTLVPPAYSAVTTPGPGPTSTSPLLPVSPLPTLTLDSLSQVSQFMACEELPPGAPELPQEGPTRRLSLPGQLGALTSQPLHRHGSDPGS
row,Structure (SMILES),"hERG current change (%, negative = inhibition) at 1uM [%]"
1,O=[N+]([O-])c1ccc(N2CCN(S(=O)(=O)c3ccccc3)CC2)c2cccnc12,-75.6
2,CCN(C(=O)/C=C/c1ccc(OC)cc1)C1CCS(=O)(=O)C1 (stereo not drawn),-3.05
3,Cc1cc(CN2CCC(n3nccc3NC(=O)c3ccccc3Cl)CC2)cc(C)c1O,-64.4
4,CN(c1ccccc1)c1nc(N)c([N+](=O)[O-])c(N2CCCCC2)n1,7.57
5,O=C(c1ccc2c(c1)ncn2C1CCCCC1)N1CCC2(CC1)OCCO2,0.618
6,OCCC1CN(Cc2cc3c(cc2Cl)OCO3)CCN1Cc1ccccc1 (stereo not drawn),-1.48
7,CSC1=N/C(=C\c2ccccc2Cl)C(=O)N1N(C)C,1.86
8,CC(=O)Nc1ccc(N/C=C(\C#N)S(=O)(=O)c2ccc(Cl)cc2)cc1,11.1
9,CCN(CC(=O)Nc1ccccc1C(F)(F)F)C(=O)CCS(=O)(=O)c1ccc(Cl)cc1,9.68
10,C=CCn1c(=O)c(C(=O)Nc2ccc(C)cc2)c(O)c2ccccc21,15.6
11,CCOc1ccc(N=C2Sc3nc4ccc(C)cc4cc3CN2CCOC)cc1,16.5
12,COc1ccc(NC(=O)CN2CC(c3ccccc3)CC2=O)cc1OC (stereo not drawn),12.3
13,OCC1(Cc2ccc(F)cc2F)CCCN(Cc2ccc(Cl)cc2)C1 (stereo not drawn),-15
14,Cc1ccc(Cl)c2sc(N3CCN(C(=O)c4ccco4)CC3)nc12,-0.903
15,COC(=O)C1=CN(Cc2ccccc2)C=C(C(=O)OC)C1c1ccc(O)c(OC)c1,17.4
16,Cl.OC(COCC1COc2ccccc2O1)CN1CCN(c2ccc(F)cc2)CC1 (stereo not drawn),-57.6
17,COc1ccc2nc(SCC(=O)Nc3ccc(S(=O)(=O)N4CCCC4)cc3)c(C#N)cc2c1,-3.01
18,CCCOc1ccc(OCCN2CCCC(C)C2)cc1.O=C(O)C(=O)O (stereo not drawn),0.638
19,O=C(CSc1n[nH]c(=O)n1Cc1ccco1)Nc1ccccc1Cl,6.62
20,CCc1nn(CC(=O)NCCCN2CCc3ccccc3C2)c(=O)c2cc3sccc3n12,-53.8
21,Cc1ccc(C(=O)NCCCn2ccnc2)cc1[N+](=O)[O-],11.9
22,Cc1ccc(S(=O)(=O)N(CC(=O)O)Cc2ccccc2F)cc1,6.83
23,CCN1CCN(c2nn3c(=O)c4ccccc4nc3c3ccccc23)CC1,-71.5
24,COc1ccccc1N1CCN(C(=O)c2cn(C)c3ccc(S(=O)(=O)N4CCOCC4)cc3c2=O)CC1,13.1
25,N=c1c2c(-c3ccccc3)c(-c3ccccc3)n(Cc3ccco3)c2ncn1CCN1CCOCC1,-72.3
26,CCN(C1CCCCC1)S(=O)(=O)CCNC(=O)c1ccccc1,2.25
27,CN(C)CCCN(C(=O)c1ccco1)c1nc2ccc(F)cc2s1.Cl,-37.4
28,CCC(NC(=O)Cc1c(C)c2ccc(OC)c(C)c2oc1=O)C(=O)NC(Cc1ccc(Cl)cc1)C(=O)O (stereo not drawn),0.501
29,CSc1n[nH]c(NC2=CC(=O)CCC2)n1,15
30,CCOC(=O)Cc1nc2ccccc2o1,9.03
